Unmarked numbers belong to inactive results. The source made the active and inactive calls.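 The calls were made as follows: active = IC50 below 10 µM at human M5 in a calcium flux test, acting as a negative modulator; inactive = the rest.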

The target of this experiment is Muscarinic acetylcholine receptor M5 (Homo sapiens) (UniProt P08912). The experiment can be described thus: inhibition of ACh-evoked M5 calcium signal – cell-based, single concentration, human M5 (AID 743025). Particulars: CHO-K1 hM5, ACh EC80 calcium flux, Fluo-4; at 10 µM; active compounds read low. Background: Calcium flux is commonly read through the fluorescence of an indicator in the cells.
Chain of Muscarinic acetylcholine receptor M5 (Homo sapiens) (P08912 whole entry, looked up): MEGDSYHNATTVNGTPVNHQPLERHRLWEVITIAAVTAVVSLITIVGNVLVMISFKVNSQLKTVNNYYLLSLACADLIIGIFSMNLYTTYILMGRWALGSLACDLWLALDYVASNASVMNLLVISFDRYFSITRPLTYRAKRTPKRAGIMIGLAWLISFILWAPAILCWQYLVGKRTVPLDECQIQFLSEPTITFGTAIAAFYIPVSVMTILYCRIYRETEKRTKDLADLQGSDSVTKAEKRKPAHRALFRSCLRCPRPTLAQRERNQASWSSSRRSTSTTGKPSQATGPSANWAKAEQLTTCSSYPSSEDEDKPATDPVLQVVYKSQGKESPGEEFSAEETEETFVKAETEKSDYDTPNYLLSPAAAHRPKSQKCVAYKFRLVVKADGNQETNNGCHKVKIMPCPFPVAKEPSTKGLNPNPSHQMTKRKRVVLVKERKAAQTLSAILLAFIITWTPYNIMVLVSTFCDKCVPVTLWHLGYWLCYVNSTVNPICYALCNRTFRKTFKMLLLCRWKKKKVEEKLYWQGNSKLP
For the compound `O=C1c2ccccc2C2(c3ccc(F)cc3)NCCN12` (stereo not given), the activity remaining was 77.6%.
Turning to `O=C(c1ccc(C(=O)C(F)(F)F)cc1)N1CCN2C(=O)c3ccccc3C12c1ccccc1` (stereo not given), the activity remaining is 90%.
Consider `O=C(c1ccc(Oc2ccccc2)cc1)N1CCN2C(=O)c3ccccc3C12c1ccccc1` (stereo not given), for which the activity remaining is 75.1%.
Take `O=C(c1ccc(C(F)(F)F)cc1)N1CCN2C(=O)c3ccccc3C12c1ccc(Cl)cc1` (stereo not given): the activity remaining is 2.04% (active).
For `O=C(c1ccccc1)N1CCN(C(=O)c2ccccc2)C1c1ccccc1`, the activity remaining is 85.3%.
Regarding `Cc1cccc(C(=O)N2CCCN3C(=O)c4ccccc4C23c2ccc(Cl)cc2)c1` (stereo not given), the activity remaining is 72.9%.
On to `O=C(c1ccccc1)N1CCN2C(=O)c3ccccc3C12c1ccccc1` (stereo not given), for which the activity remaining was 74.8%.
Turning to `O=C(c1ccccc1)N1CCN2C(=O)c3ncccc3C12c1ccccc1` (stereo not given), the activity remaining was 78.7%.
In the case of `O=C(c1cc(F)cc(F)c1)N1CCN2C(=O)c3ccccc3C12c1ccc(Cl)cc1` (stereo not given), the activity remaining was 3.53% (active).
Take `CN(C)c1ccc(C(=O)N2CCN3C(=O)c4ccccc4C23c2ccc(Cl)cc2)cc1` (stereo not given): the activity remaining was 82.9%.
As to `O=C(c1cccnc1)N1CCN2C(=O)c3ccccc3C12c1ccc(Cl)cc1` (stereo not given), the activity remaining was 82.6%.
Turning to `CC(C)(C)NC(=O)N1CCCN2C(=O)c3ccccc3C12c1ccccc1` (stereo not given), the activity remaining was 83.3%.
Consider `O=C1c2ccccc2C2(c3ccccc3)N1CCN2C(=O)C1CC1` (stereo not given), for which the activity remaining was 86.4%.
Take `O=C(c1cc(F)cc(F)c1)N1CCN2C(=O)c3ncccc3C12c1ccccc1` (stereo not given): the activity remaining is 75.2%.
Regarding `COc1ccc(C23c4ccccc4C(=O)N2CCN3C(=O)c2cccc(C(F)(F)F)c2)cc1` (stereo not given), the activity remaining is 47.9% (active).

For the origin of these results see PubChem BioAssay AID743025 (Vanderbilt Specialized Chemistry Center, 2013).
